These results are taken from PubChem BioAssay AID1532 (PCMD, 2009).

About 420 (0.38%) of roughly 110,000 compounds were called active. This is one part of a sample in which actives are shown more often than they occur. Rule as the data show it: active = inhibition above about 30% (passing the limit was not always enough); inconclusive = no clear call, values can overlap the other calls.

The experiment deals with RmlC (dTDP-4-dehydrorhamnose 3,5-epimerase) and RmlD (dTDP-4-dehydrorhamnose reductase), coupled enzyme assay. Put plainly: RmlC and RmlD coupled enzyme inhibitors, primary screen, biochemical, 384-well, compound mixtures, retest (AID 1532). The settings on record: 384-well mixture HTS, at 5.5 µM, stronger effect = higher value.
Setting [1] is: measured here: mean retest inhibition.

On to `CCO[C@H]1OC(C(=O)O)=C[C@@H](C2CCCCC2)[C@@H]1CCCO`, for which the inhibition (as a rule, the drop in the measured response relative to a control, in per cent) was -6.81% (inactive).
Same read-out and setting: then `CCCC[C@@H]1CN=C(N)N1CCc1cccc(F)c1`, with 4.76% (inactive); and `COC(C[C@@H]1O[C@@H]1C(=O)[C@H](C)OCc1ccccc1)OC`, with -11.7% (inactive).
Take `c1ccc(-c2cn3cccnc3n2)cc1`: the inhibition was 70% (active). Further, under setting [1], the inhibition came out at 81.6%.
As for `CN1CCN(C(=O)C2=C[C@H](c3ccc4c(c3)OCO4)C[C@H](OCc3ccc(CO)cc3)O2)CC1`, the inhibition was 8.25% (inactive).
On the same count and under the same terms, the figure for `CN1CCN(C(CNS(=O)(=O)c2cccs2)c2cccnc2)CC1` (centres undefined) is -1.39% (inactive); for `COC(C[C@H](O)CC(=O)COCc1ccccc1)OC` it is -6.86% (inactive).
On the same count and under the same terms, then `O=C1N[C@@H](Cc2ccccc2)C(=O)N2[C@@H]3N(S(=O)(=O)c4ccc(F)cc4)c4ccccc4[C@]3(Br)C[C@@H]12`, with -18.2% (inactive); and `O=c1[nH]snc1-c1c(Cl)cccc1Cl`, with -15.8% (inactive).
The same measure, in the same setting: the figure for `C#CCOCCOCCOCCNc1nc(N2CCN(C(=O)[C@H](CCC(=O)O)n3cc(C(N)CO)nn3)CC2)nc(N2CCN(C(=O)[C@H](Cc3ccc(O)cc3)n3cc(C(N)[C@H](C)CC)nn3)CC2)n1` (some centres undefined) is 7.3% (inactive); for `COC(=O)Nc1c(C)n(C)n(-c2ccccc2)c1=O` it is 3.72% (inactive); for `COC(C[C@@H](O)[C@H](C)[C@H](O)COCc1ccccc1)OC` it is 2.05% (inactive).
With `O=c1oc2cc(O)ccc2cc1-c1ccc(F)cc1`, the inhibition was 136% (active). Besides, under setting [1], the inhibition came to 118%.
`COCc1cc(=O)[nH]c2cc(NC(=O)C(F)(F)F)c(C)cc12`: the inhibition is 39.2% (active). Also, under setting [1], the inhibition was 46.2%.
As to `CN(Cc1ccccc1)C(=O)COc1ccccc1`, the inhibition is -9.33% (inactive).
With `c1ccc(-c2cn3c(n2)CCc2ccc4cccnc4c2-3)cc1`, the inhibition is -52.8% (inactive).
Regarding `CCC(C)[C@@H](C(=O)N1CCNCC1)n1cc(CCCCN)nn1` (some centres undefined), the inhibition is -10% (inactive).
Regarding `C#CCOCCOCCOCCNc1nc(N2CCN(C(=O)[C@H](CCC(=O)O)n3cc(C(N)CO)nn3)CC2)nc(N2CCN(C(=O)[C@H](CCCCN)n3cc(C(N)CC(C)C)nn3)CC2)n1` (some centres undefined), the inhibition is 12.9% (inactive).
Still for that read-out and setting: the figure for `CC(C)[C@@H]1NC(=O)c2cc([N+](=O)[O-])cc(I)c2NCCC[C@@H](C(=O)NC(CC(=O)O)C(N)=O)NC(=O)[C@H](CO)NC1=O` (some centres undefined) is -19.9% (inactive); for `NC(=O)CC(NC(=O)Cc1cccc2ccccc12)c1ccc(NCc2cc(F)ccc2F)c([N+](=O)[O-])c1` (centres undefined) it is -7.96% (inactive); for `COc1ccc(CNC(=O)c2cc3c(=O)n4ccccc4nc3n(CC3CCCO3)c2=N)cc1` (centres undefined) it is -12.4% (inactive).
On the same count and under the same terms, the figure for `COC(=O)C1=C(C(=O)OC)[C@@H]2N(C)c3ccccc3[C@@]23C[C@@H](C(=O)OC)N(C(C)=O)C3=N1` is 1.9% (inactive).
On the same count and under the same terms, then `C[C@@H]1CC[C@]2(O[C@@H](CCO)C[C@H](O)[C@H]2O)O1`, with -20.2% (inactive); and `CC1(OC(=O)CCc2ccccc2)C(=O)C=C2C=C(c3ccc(C#N)cc3)N(CCc3ccccn3)C=C2C1=O` (centres undefined), with 3.85% (inactive); and `CC1(C)S[C@@H]2[C@H](NC(=O)COc3ccccc3)C(=O)N2C1C(=O)OCc1ccccc1` (some centres undefined), with 5.36% (inactive).
As to `CCOC(=O)c1sc(NC(=O)CSc2nc3c(c(=O)n2-c2ccccc2)SCC3)c(C(=O)OCC)c1C`, the inhibition was -104% (inactive).
The same measure, in the same setting: the figure for `COP1(=O)C[C@@H](O)[C@@H](O)[C@@H](COCc2ccccc2)O1` (some centres undefined) is 11.1% (inactive); for `C/C=C(\C)C(=O)N1CC2(CC(c3cccc(NC(=O)CCCCC)c3)=NO2)C[C@@H]1C(N)=O` (some centres undefined) it is -5.61% (inactive).
As for `CCCC(=O)Nc1cccc(-c2cn3ccsc3n2)c1`, the inhibition was 3.46% (inactive).
Same read-out and setting: then `C#CCOCCOCCOCCNc1nc(N2CCN(C(=O)[C@H](Cc3ccc(O)cc3)n3cc(C(N)CC(C)C)nn3)CC2)nc(N2CCN(C(=O)[C@H](CCC(=O)O)n3cc(C(N)[C@H](C)CC)nn3)CC2)n1` (some centres undefined), with 7.73% (inactive); and `CC(=O)n1cc([C@@H]2C=C(C(=O)N3CCN(Cc4ccc5c(c4)OCO5)CC3)O[C@H](OCc3ccc(CO)cc3)C2)c2ccccc21`, with 5.68% (inactive); and `CCO[C@@H]1OC(C(N)=O)=C[C@H](c2ccc(Br)cc2)[C@H]1CCCO`, with 3.81% (inactive).
The same measure, in the same setting: then `N#CCc1c(C#N)c(N)nc(N2CCCC2)c1C#N`, with 14.6% (inactive); and `COC(=O)c1ccc(C(NC(=O)OCc2ccccc2)/C(F)=C/[C@@H](C)C(=O)O)cc1` (some centres undefined), with 3.33% (inactive); and `C#CCCOC(=O)N1C2=NC(C(=O)OC)=C(C(=O)OC)[C@@H]3N(C)c4ccc(OC)cc4[C@]23C[C@H]1C(=O)OC`, with -9.08% (inactive).
Same read-out and setting: then `NC(=O)CC[C@@H]1NC(=O)[C@@H]2CCCN2C(=O)c2cc([N+](=O)[O-])cc(F)c2NCCC[C@@H](C(N)=O)NC1=O`, with -71.2% (inactive); and `Cc1ccc(-c2cc(=O)c3ccc(F)cc3[nH]2)cc1`, with -13.2% (inactive); and `O=C(NC1CC1)C1=C[C@H](c2c[nH]c3ccccc23)C[C@H](OCc2ccc(CO)cc2)O1`, with 7.9% (inactive).
Turning to `Cc1c(NC(=O)c2coc(=O)c(Br)c2)c(=O)n(-c2ccccc2)n1C`, the inhibition is 75.6% (active). For the same compound, the inhibition under setting [1] came to 104%.
Turning to `COC(=O)Cc1cc(=O)oc2c(C)c(O)ccc12`, the inhibition is 115% (active). Moreover, the inhibition under setting [1] was determined as 108%.
As to `C#Cc1ccc([C@@H]2C=C(C(=O)O)O[C@H](OCCCCO)C2)cc1`, the inhibition was -5.63% (inactive).
On to `COC(C[C@@H]1O[C@@H]1C(=O)[C@@H](C)OCc1ccccc1)OC`, for which the inhibition is 13.7% (inactive).
As to `O=C1CC2(CCCC2)Oc2ccc(Cl)cc21`, the inhibition was 2.74% (inactive).
On to `CNC(=O)c1[nH]cnc1C(=O)N[C@@H](CC(C)C)C(=O)OCc1ccccc1`, for which the inhibition is 1.9% (inactive).
Still for that read-out and setting: then `CN(C(=O)c1ccno1)c1nnc(-c2cccnc2)s1`, with 11.4% (inactive); and `CCOC(=O)/C=C/CN(C(=O)OC(C)(C)C)S(=O)(=O)N1CC=CC1`, with -3.8% (inactive); and `O=C(Nc1ccccc1)c1ccccc1NC(=O)C(F)(F)F`, with 8.91% (inactive).
In the case of `CC1(C)C=C2[C@H]3CC[C@@H]4[C@@]5(C)CCC(=O)C(C)(C)[C@@H]5CC[C@@]4(C)[C@]3(C)CC[C@@]2(C(=O)O)CC1`, the inhibition was 9.38% (inactive).
Same read-out and setting: the figure for `CC(C)(C)CN1C(=O)C(=O)NC[C@H]1Cc1cccc2ccccc12` is -1.48% (inactive).
The same measure, in the same setting: then `CCOC(=O)c1ccc(NC(=O)c2c(N)n(C)c(=O)[nH]c2=O)cc1`, with 8.64% (inactive).
On the same count and under the same terms, then `CCc1nnc(SCc2cccc(F)c2)nc1CC`, with -1.83% (inactive); and `Cc1cccc(Nc2nc(NCCO)nc(N3CCCC3)n2)c1`, with -9.11% (inactive); and `COCOc1cc(O)c(C(=O)/C=C/c2ccc(OCOC)c(OCOC)c2)c(OCOC)c1`, with 4.09% (inactive).
In the case of `COc1cc(/C=C/CO)cc(OC)c1O[C@@H]1O[C@H](CO)[C@@H](O)[C@H](O)[C@H]1O`, the inhibition was -10.6% (inactive).
Still for that read-out and setting: the figure for `CC(C)NC(=O)NCCCCCCS(C)=O` (centres undefined) is -13.8% (inactive).
`CCCCC1=CC2=CC(=O)C(C)(OC(=O)CC)C(=O)C2=CN1CCCOC(C)C` (centres undefined): the inhibition was 21.9% (inactive).
Take `CC1=C(C)C(=O)OC(C(C)C2CCC3C4CC=C5CC(OC6OC(COC7OC(CO)C(O)C(O)C7O)C(O)C(O)C6O)CC(O)C5(C)C4CCC23C)C1` (centres undefined): the inhibition is -13.2% (inactive).
`C/C=C(/C)C(=O)O[C@@H]1c2cc3c(c4c2[C@@]2(CO4)C(=O)C(OC)=C(OC)C=C2C[C@@H](C)[C@H]1C)OCO3`: the inhibition was -2.38% (inactive).
Consider `C/C=C(\C)C(=O)NCCN1C2=NC[C@H](Cc3ccc(O)cc3)N2C[C@@H]1Cc1ccc(OC)cc1`, for which the inhibition is 6.27% (inactive).
For the compound `COC(=O)CCCC1=CC2=CC(=O)C(C)(OC(=O)c3cccs3)C(=O)C2=CN1CC(C)C` (centres undefined), the inhibition was 6.81% (inactive).
Same read-out and setting: then `O=C(C1=C[C@H](c2coc3ccccc3c2=O)C[C@H](OCc2ccc(CO)cc2)O1)N1CCN(Cc2ccccc2)CC1`, with 13.6% (inactive); and `C=CCNC(=O)c1ccc2c3n(nc2c1)-c1ccc(C)cc1CO3`, with -4.6% (inactive); and `C[C@H]1CC[C@]2(O[C@@H](CCO)C[C@@H](O)[C@@H]2O)O1`, with 6.2% (inactive).
On to `C=C1C2C[C@H](O)C(C)(C)[C@@]2(O)[C@H](O)C[C@]23C[C@@](C)(O)[C@H](CC[C@H]12)[C@H]3O` (some centres undefined), for which the inhibition was -7.47% (inactive).
For the compound `CCO[C@H]1OC(C(=O)Nc2ccccc2)=C[C@@H](C2CC2)[C@@H]1CCCO`, the inhibition was -2.12% (inactive).
On the same count and under the same terms, then `COc1ccc(CCNC(=O)C2CC3Cn4c(nc5cc(C)c(C)cc54)C3N2C)cc1` (centres undefined), with 5.88% (inactive); and `O=C(NCc1ccccc1)C1=C[C@@H](c2ccccc2)C[C@@H](OCCCCO)O1`, with -11.4% (inactive); and `COC(=O)CCCC1=CC2=C(c3ccccc3)C(=O)C(C)(OC(=O)C3CCCC3)C(=O)C2=CN1c1ccc(OC)cc1` (centres undefined), with 6.14% (inactive).
Same read-out and setting: the figure for `COc1ccc2c(c1)CC[C@@H]1[C@@H]2CC[C@]2(C)C(=O)CC[C@@H]12` is 0.97% (inactive).
As to `C#CCOCCOCCOCCNc1nc(N2CCN(C(=O)[C@H](C(C)C)n3cc(CCO)nn3)CC2)nc(N2CCN(C(=O)[C@H]([C@@H](C)CC)n3cc(CCCN=C(N)N)nn3)CC2)n1`, the inhibition is 9.85% (inactive).
Regarding `CC(=O)Oc1ccc2c(C)c(CC(C)O)c(=O)oc2c1` (centres undefined), the inhibition was 100% (active). For the same compound, the inhibition under setting [1] was 151%.
As to `COC(=O)Cc1c(C)c2ccc(OCC(=O)NCc3ccc4c(c3)OCO4)cc2oc1=O`, the inhibition was 12.6% (inactive).
With `CC(=O)Nc1cc2ccc(OC(C)=O)cc2oc1=O`, the inhibition (above what the read-out allows, likely interference) was 671% (active).
For `O=C(Oc1ccccc1)Oc1ccc2c(c1)oc(=O)c1ccccc12`, the inhibition was -16.4% (inactive).
In the case of `CC(=O)Oc1ccc(NC(=O)CCC2CCCCC2)c(C(=O)O)c1`, the inhibition was 0.91% (inactive).
On the same count and under the same terms, the figure for `O=C(Nc1cc2ccccc2oc1=O)C1CCCCC1` is -8.93% (inactive).
On to `C=CCC1(C(=O)N(C)Cc2ccccc2)CCN(C(=O)OC(C)(C)C)CC1`, for which the inhibition was 4.78% (inactive).
`NC(=O)C[C@@H]1NC(=O)CNC(=O)c2cc([N+](=O)[O-])cc(I)c2NCCC(C(N)=O)NC1=O` (some centres undefined): the inhibition was -2.76% (inactive).
